Laboratory results from publication PMC12136788.
Numbering of substitutions follows the chain as printed. In all, about 24,000 sequences were measured (“enrichment r”: median about 0.99, highest 2% from about 3.7 on). This excerpt belongs to a sample that is enriched for the highest values.

T1: UNK ZnF1-3 (human, UniProt Q9C0B0 31-174)
T1 sequence: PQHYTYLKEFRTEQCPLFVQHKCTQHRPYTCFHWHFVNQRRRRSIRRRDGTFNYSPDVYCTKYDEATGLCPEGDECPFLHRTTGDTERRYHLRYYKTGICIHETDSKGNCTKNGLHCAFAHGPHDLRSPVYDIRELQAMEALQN

B1: chr18:54424204:54424205:+_ENSG00000091157_ENST00000357574|hu_mus|FALSE|FALSE (ssRNA)
RNA: GGGAGUUCUACAGUCCGACGAUCCCAGGCGUGGAGACAGGACAUGAAUAAUUUUGCGGUAUCCAUAGUAAGGUUGUAUUCUAGUAGGGUCAGUGGCUUGGACUUGCUGGCCCGGUACUCAGGGUCACUAUCCUCCCUGCUCUGCAACAGAGGAUUGAGCAUCA
B2: 95985174_95988629_161_5pUTR_ENSMUSG00000038486_ENSMUST00000035371|mouse|control|control (ssRNA)
RNA: GGGAGUUCUACAGUCCGACGAUCGGCUAAACUGAGGAUCCAAGAUAUUUCAGGGAGGGCUGCCUAUUUUUCUUCUGAGAGGCUCUGAAGACCUGAGCUUGGUUCCCCGGGUCAGGGAGUCCCCGGGUGAGGGAGGGGGUCCAGCAACAGAGGAUUGAGCAUCA
B3: chr8:35203877:35203878:-_ENSMUSG00000031513_ENSMUST00000033910|mus_hu|motif|central (ssRNA)
RNA: GGGAGUUCUACAGUCCGACGAUCGGAAGGGCACAUCCAAGCAUCAAAAACAUCAGUCCGAUUGCUCCUCCAAAGGACAAACGGAUCAAAGCUUUGAUGCCUGCCAUGGCGGUGACGUCGCUCCUGGCUCCACGACCCGAGGCGCAACAGAGGAUUGAGCAUCA
B4: chr7:54823571:54823572:-_ENSG00000132432_ENST00000352861|hu_mus|hu_hu_hu_mus_False|98_98 (ssRNA)
RNA: GGGAGUUCUACAGUCCGACGAUCUCCCAUGAUAGCAAAUCCUAUUGCUGUAGCCAUGGCAAUCUUCUGGAAUUCUUUUCUGUCGGGUUUGGUGCAUCUUUUAACCAGCCGAAUUGAGUCCUUUACAAACUGCCGGCUGGGCUCCAACAGAGGAUUGAGCAUCA
B5: 80410323_80421071_410_CDS_ENSMUSG00000027002_ENSMUST00000028386|mouse|control|control (ssRNA)
RNA: GGGAGUUCUACAGUCCGACGAUCCACAGCAGAUUCCAGGUUUUUGUCAAUAAGGUAGGAGGGUUUAGCCUUGGGGUCGCCACAUGCCUUCUUGAUGUUGUAGAGGCGCGUGAGCAUGCCGACGCCCCGGUCGUUGAGGAUGGUCAACAGAGGAUUGAGCAUCA
B6: chr7:149838072:149838073:-_ENSMUSG00000048583_ENSMUST00000000033|mus_mus|FALSE|FALSE (ssRNA)
RNA: GGGAGUUCUACAGUCCGACGAUCGAUCACUGCUCCCGUUAUGUAGGGAAUGGGUACAAUUGAUUAUGAGCGCAUAAAAAGCUAAGGAGGGAUUAAAAAAAAAAGGAAAAAACCGGCCCCAGAAAUAAAAAGAGGGGAAUAGAUCAACAGAGGAUUGAGCAUCA
B7: chr7:75932113:75932114:+_ENSG00000106211_ENST00000248553|hu_hu|hu_hu_hu_mus_False|8_88 (ssRNA)
RNA: GGGAGUUCUACAGUCCGACGAUCCUGCGACCACUCAUCGGGCAACCGGGGCAGCCCGAAAGCUUGAUCGAAGAGGCGGCUGUGUGCAGGGUACCAGUCCCGGAAUGGUUCCCAGCUCGGGCUCCGCAGCGAGAAGGAGGGCACCAACAGAGGAUUGAGCAUCA
B8: chr3:94910677:94910678:-_ENSMUSG00000028126_ENSMUST00000107236|mus_mus|motif|central (ssRNA)
RNA: GGGAGUUCUACAGUCCGACGAUCACUUGAGCCGGGCCCCGGGAGUCCCGCGUCUCGGAUAGAACAAACCUAAAGGAAAACCGGGGCACCUGAGGUGCCCCCAAAAGCGAAUGCCCCCCCUCCCUCACCUCCCCAGCCACUGCCCAACAGAGGAUUGAGCAUCA
B9: chr2:25961539:25961540:-_ENSG00000143970_ENST00000336112|hu_mus|FALSE|FALSE (ssRNA)
RNA: GGGAGUUCUACAGUCCGACGAUCGAGUAAUGGAAAGCCUGCUCAUAACAAACCAUUUAACCCAAGAGCUCAUGAAACUUUAAGAGGAGGAAAGCAGCAUAGAGCAAUCAGAAUGGUAACUGAAGGGACCGUUCUAUGUAGGACCAACAGAGGAUUGAGCAUCA
B10: chr7:149838072:149838073:-_ENSMUSG00000048583_ENSMUST00000000033|mus_mus|motif|central (ssRNA)
RNA: B6 RNA with U82G, A83G
B11: chr2:47388980:47388981:-_ENSG00000143933_ENST00000272298|hu_mus|hu_hu_hu_mus_True|8_68 (ssRNA)
RNA: GGGAGUUCUACAGUCCGACGAUCUUCAUCUGUUAACUUCUCGCCAAGGUUUGUCAUCACAUGGCGAAGUUCUGCAGCACUAAUAUAGCCAUUGCCAUCCUUAUCAAACACACGGAAUGCUUCUCUAAUUUCUUCUUCACUGUCCAACAGAGGAUUGAGCAUCA
B12: 160109231_160113639_413_CDS_ENSG00000112096_ENST00000546260|human|control|control (ssRNA)
RNA: GGGAGUUCUACAGUCCGACGAUCAACUUCAGUGCAGGCUGAAGAGCUAUCUGGGCUGUAACAUCUCCUGGAAAACUCGGAACCGGUACAAAUACGAAGCGAGUUCUCCUCCACGGAGAGGCCCGUCCGUAUGGGGCCUGGCUCCAACAGAGGAUUGAGCAUCA
B13: chr4:144460044:144460045:+_ENSG00000153147_ENST00000283131|hu_mus|hu_hu_hu_mus_False|28_78 (ssRNA)
RNA: GGGAGUUCUACAGUCCGACGAUCACGGUCCAUAGCCUGAAGAUCAACUUGCGGAUUCCAAUCAGAAUCAUAUAAAAUGACUACAUCAGCAGUUGCAAGAUUGAUGCCAAGACCACCAGCACGUGUGCUUAGCAUAAAUACAAACAACAGAGGAUUGAGCAUCA
B14: chr6:41756983:41756984:+_ENSG00000214736_ENST00000398881|hu_mus|FALSE|FALSE (ssRNA)
RNA: GGGAGUUCUACAGUCCGACGAUCAUCAAUGUCACUCAAGUUCCUGGCCAGCCAGACUCCCGCAGCAAAGAGUCCCAAAUUGAGGAUCAAGUUCCUCCGGAAGUCGUUUCGAUCGGUGGCGAAGCGGAAGACACCGCGGAGCCACAACAGAGGAUUGAGCAUCA
B15: 40918001_40923414_123_3pUTR_ENSMUSG00000028423_ENSMUST00000098143|mouse|control|control (ssRNA)
RNA: GGGAGUUCUACAGUCCGACGAUCAGCAGCAUCUGUAUUGAAUUUAAAAGUGCCUGAGACCGGAGGCGCCUCCGCCAUCCCGUGCCGCAGCACCUCAAGCGAGCCCCGCCACCGAGCGAAGGCUGUCACCUGGUCACGUGUCCCCAACAGAGGAUUGAGCAUCA
B16: chr7:140404665:140404666:+_ENSG00000090266_ENST00000247866|hu_hu|hu_hu_hu_mus_False|1_28 (ssRNA)
RNA: GGGAGUUCUACAGUCCGACGAUCUGCUCCUACUCGUCCAGAGAGUUUACAGUGUCAGUCCUCGUCAUCAGGAGGGAUUCCCAGUUCUUCAUCUGUCCACUGUGAAGGAUCAGGAUAUGAAAAGUGACCCAGCACAGCUUCUGACAACAGAGGAUUGAGCAUCA
B17: 30503004_30509812_319_CDS_ENSG00000126858_ENST00000394692|human|control|control (ssRNA)
RNA: GGGAGUUCUACAGUCCGACGAUCCAGAUCAGAUUUGUUCCCAACCAAUAUUAAAGGCAGCCUGCUGUCUUUGUCUGUUCUUUCAUUUAUGAGAGGAAUCCAUCGACUUGUUACCUUAUCAAUAGAAUGCUUGUUGUUAACGGCCAACAGAGGAUUGAGCAUCA
B18: chr18:67805652:67805653:+_ENSMUSG00000024537_ENSMUST00000025418|mus_hu|FALSE|FALSE (ssRNA)
RNA: GGGAGUUCUACAGUCCGACGAUCAUACUUAAUAAAAAUGGAUCUUAACUGUAGAGCCACCAGCUUUCUUGAAGGCAAUGAAUACACUUCAGCAUUUAUGCUAAGUUCUGUUGAAUUUCCUUCUGUGGUCGCAUAUGGAUUGUUCAACAGAGGAUUGAGCAUCA
B19: chr13:9170561:9170562:+_ENSMUSG00000033499_ENSMUST00000091829|mus_mus|motif|central (ssRNA)
RNA: GGGAGUUCUACAGUCCGACGAUCCCAUCAGCCCCCAUCCAUCUGCUGGACACCCUACCAAUGCGCACUUGUAGACCAACGGUUAAAAAAAAAAAAAAAGGAAGUAGCAGAGUUCCCUUAAUUUAGAAAAACUCAUUAUAGCUUCAACAGAGGAUUGAGCAUCA
B20: chr1:32384726:32384727:-_ENSG00000184007_ENST00000602725|perfect_dup|FALSE|FALSE (ssRNA)
RNA: GGGAGUUCUACAGUCCGACGAUCAGGAGGAAAUCAAUAAAUCUUGAAAUGUUCCGCAGCAGAAAACAUUAAAAAGACCACUAAAAUGCCUAUUAUUGAUCACUAUUUUCUCUAUUCAACUUGCUUGUUCCUUAGGAAGCUUCUCAACAGAGGAUUGAGCAUCA
B21: chr2:43450610:43450611:-_ENSG00000152518_ENST00000282388|hu_mus|FALSE|FALSE (ssRNA)
RNA: GGGAGUUCUACAGUCCGACGAUCGUUAAAUAGUUUUUCAUAUUGAGUUGUGGUGCAGUGGUGCGGAUCAACUCAGAACAACUAAAAAUGAAGCACUUAUUUCCCAACAACUAUGAACUGAGCUCUGCCCAUAGCUUCCAGAGACAACAGAGGAUUGAGCAUCA
B22: chr13:9170561:9170562:+_ENSMUSG00000033499_ENSMUST00000091829|mus_hu|FALSE|FALSE (ssRNA)
RNA: GGGAGUUCUACAGUCCGACGAUCCACUGGCCCUCAUUCAUCUGCGGGGACGUUCUAGAGAUAUGCACUUACAGACCAGUUACUUAAAAAAAAAAAAAAAAAGCAGAGUUCCCUUAAUUUAGAAAAACUCACUAUAUAUAGCUUCAACAGAGGAUUGAGCAUCA
B23: 48821072_48822033_622_CDS_ENSG00000108848_ENST00000240304|human|control|control (ssRNA)
RNA: GGGAGUUCUACAGUCCGACGAUCUGCAGCAAAGCUUUCAAUUGUCGACGUUGUGGACCUUAGCAGUUCUCUCUCUUCUUUUAAUUGCUCAACUAAUUUCAUCAUCCCCUGGGCUUCUUCUACUUUUCCUUCAGACCCUAAUUCCAACAGAGGAUUGAGCAUCA
B24: chr7:108137184:108137185:-_ENSG00000135241_ENST00000257694|hu_mus|motif|central (ssRNA)
RNA: GGGAGUUCUACAGUCCGACGAUCUCGAUAGAGUUCCUCACAUUCAUCCAGCGGCAUGUGAAACAAUCCCAGCAUAAAUGCGGAUAUGGCCCCUGUGCUUACUCCACAGAUGUAAUCAAAAAGCUGAUGAAUCGGCUUCUGAGUCAACAGAGGAUUGAGCAUCA
B25: chr13:9170561:9170562:+_ENSMUSG00000033499_ENSMUST00000091829|mus_mus|FALSE|FALSE (ssRNA)
RNA: B19 RNA with G80U, G81A

The binders below were run against T1, UNK ZnF1-3 (assay: nsRBNS (natural sequence RNA bind-n-seq); RBNS binding buffer (assumed for nsRBNS): 25 mM Tris pH 7.5, 150 mM KCl, 3 mM MgCl2, 0.01% Triton X-100, 500 ug/ml BSA, 20 U/ml SUPERase-In, 4 C; UNK is unkempt and MSI1 is Musashi-1; names of the RNAs are library labels; protein concentration not given here; high values mean tight binding).

Binder | binding signal
B1 | 0.993 enrichment R
B2 | 1.92 enrichment R
B3 | 0.394 enrichment R
B4 | 0.647 enrichment R
B5 | 0.855 enrichment R
B6 | 11 enrichment R
B7 | 1.63 enrichment R
B8 | 2 enrichment R
B9 | 3.45 enrichment R
B10 | 9.4 enrichment R
B11 | 0.795 enrichment R
B12 | 0.808 enrichment R
B13 | 1.2 enrichment R
B14 | 1.55 enrichment R
B15 | 1.06 enrichment R
B16 | 1.15 enrichment R
B17 | 0.92 enrichment R
B18 | 1.04 enrichment R
B19 | 4.58 enrichment R
B20 | 0.842 enrichment R
B21 | 1.32 enrichment R
B22 | 6.5 enrichment R
B23 | 0.686 enrichment R
B24 | 1.13 enrichment R
B25 | 5.05 enrichment R
